Potency and outcome data for seven molecules are collected here from PubChem BioAssay (Tox21).

Test [1] is described as follows: Nuclear factor erythroid 2-related factor 2/antioxidant responsive element (Nrf2/ARE) small molecule agonists: qHTS cell viability counter screen in human keratinocytes (AID 1919968; active = well fitted curve in the direction sought with a large enough effect in the repeat runs; an effect the other way counts as inactive or inconclusive; note: nearly all actives have a fitted effect of over 55% in size; note: potency is the fitted concentration of half-maximal effect). The method in brief:
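Measured as CellTiter-Fluor fluorescence, this readout tracks cytotoxicity in the same wells as the ARE-luciferase screen. HaCaT reporter cells (1,500/well) received compounds after a 5 h pre-incubation and were exposed for 23 h.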
On the technique in general: qHTS replaces the single test concentration by a dilution series.

Test [2] is described as follows: Nuclear factor erythroid 2-related factor 2/antioxidant responsive element (Nrf2/ARE) small molecule agonists: luciferase reporter gene qHTS assay in human keratinocytes (AID 1919969; note: nearly all actives have a fitted effect of over 35% in size). (In general: In a reporter assay the amount or activity of a reporter protein is the signal.)
Test [3] concerns the target Gonadotropin-releasing hormone receptor (Homo sapiens) (UniProt P30968). Nature of the test: Human gonadotropin-releasing hormone receptor (GnRHR) small molecule agonists, calcium flux assay in GnRHR-HEK293 cells (AID 1920063). Note: nearly all actives have a fitted effect of over 35% in size. The method in brief: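 Fluorescence kinetics (480 nm excitation, 540 nm emission; 3 min, 1 s steps) report calcium mobilisation in human GnRHR-HEK293 cells in agonist mode. Dye incubation: 1 h, 37 C.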
(In general: Calcium flux is commonly read through the fluorescence of an indicator in the cells.)

For test [4], the target named is KiSS-1 receptor (Homo sapiens) (UniProt Q969F8). Briefly: Human kisspeptin (KISS1R) small molecule agonists, calcium flux assay in KISS1R-HEK293 cells (AID 1920064; active = well fitted curve in the direction sought with a large enough effect in the repeat runs; an effect the other way counts as inactive or inconclusive). The method in brief: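 Measures KISS1R agonism through calcium-sensitive dye fluorescence in stably transfected HEK293 cells, read for 3 min after pin-tool compound delivery; 15-point titrations in triplicate.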

The nature of test [5]: G protein-coupled receptor (GPCR) small molecule agonists, calcium flux assay: HEK293 wild type cell line counter screen (AID 1920065). The method in brief: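 Readout: fluorescence at 480 nm excitation/540 nm emission, sampled at 1 s intervals for 3 min. Cells had been cultured 18 h, then dye-loaded 1 h at 37 C before compound or ATP addition.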
Test [6] is described as follows: p53 small molecule agonists, cell-based qHTS assay with human liver microsomes (AID 1963577).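 Note: p53 response element beta-lactamase reporter cells with liver microsomes plus NADPH.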 The method in brief: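 16 h, 37 C exposure of p53RE-bla cells to compounds with human liver microsomes and NADPH (0.5 mg/mL final each); detection via LiveBLAzer mixture, 2 h dark at room temperature.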
Test [7] in a line: p53 small molecule agonists, cell-based qHTS assay with rat liver microsomes: qHTS cell viability counter screen (AID 1963580). Note: nearly all actives have a fitted effect of over 45% in size. The method in brief: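 p53RE-bla HCT-116 cells (4,000/well) rested 5 h at 37 C, then given Tox21 compounds in DMSO with rat liver microsomes (0.5 mg/mL final) plus NADPH (0.5 mg/mL final) for 16 h at 37 C. Viability read by CellTiter-Glo luminescence after 30 min at room temperature.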

Test [8] in a line: p53 small molecule agonists, cell-based qHTS assay: qHTS cell viability counter screen (AID 1963581). Note: nearly all actives have a fitted effect of over 45% in size. The method in brief: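 In the same plates used for the p53 bla reporter, HCT-116 cells given compounds for 16 h at 37 C received CellTiter-Glo; luminescence was recorded 30 min later at room temperature.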
The nature of test [9]: p53 small molecule agonists, cell-based qHTS assay (AID 1963582; active = well fitted activation curve with a large enough effect in the signal ratio in the repeat runs, not every such curve was filed as active; the % refers to the signal ratio). The method in brief: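 Compounds are pin-transferred in DMSO onto p53RE-bla cells and incubated 16 h at 37 C. The B/G FRET beta-lactamase substrate is then applied for 2 h at RT and fluorescence recorded.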
The target in test [10] is 5-hydroxytryptamine receptor 2A (Homo sapiens) (UniProt P28223). Nature of the test: 5-hydroxytryptamine receptor 2A (HTR2A) small molecule antagonists, cell-based qHTS assay (AID 1963586). Note: nearly all actives have a fitted effect of over 45% in size. The method in brief:
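Antagonist-mode intracellular calcium assay: DOI (4 nM) added after 5 min compound pre-incubation at room temperature to dye-loaded HTR2A-CHO cells. Fluorescence followed for 3 min, sampled every second.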

For test [11] the target is unchanged. Nature of the test: 5-hydroxytryptamine receptor 2A (HTR2A) small molecule agonists, cell-based qHTS assay (AID 1963587). Note: nearly all actives have a fitted effect of over 30% in size. Note: potency is the fitted concentration of half-maximal effect. The method in brief:
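HTR2A-CHO cells, plated 18 h at 37 C/5% CO2, dye-loaded 1 h at 37 C; compounds in DMSO added by pin tool (agonist mode). Intracellular calcium flux read as kinetic fluorescence on FDSS over 2 min at 1 s intervals.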

For test [12], the target named is Muscarinic acetylcholine receptor M1 (Homo sapiens) (UniProt P11229). Nature of the test: Cholinergic receptor muscarinic 1 (CHRM1) small molecule antagonists, cell-based qHTS assay (AID 1963588). Note: nearly all actives have a fitted effect of over 40% in size. The method in brief:
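CHRM1-CHO calcium-flux assay, antagonist mode. Cells were seeded 18 h, dye-loaded 1 h at 37 C and given compound for 5 min at RT, then acetylcholine was added at 50nM. FDSS fluorescence was read 3 min; 15 concentrations, three runs.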

For test [13] the target is unchanged. Nature of the test: Cholinergic receptor muscarinic 1 (CHRM1) small molecule agonists, cell-based qHTS assay (AID 1963589). Note: nearly all actives have a fitted effect of over 35% in size. The method in brief:
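Each compound was tested at 15 concentrations across three independent runs on dye-loaded CHO cells stably expressing human CHRM1, reading intracellular calcium fluorescence kinetically at 1 sec intervals.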

Test [14] in a line: cAMP Responsive Elements (CRE) small molecule agonists, cell-based qHTS assay (AID 1963590). The method in brief:
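Cell line: CRE-bla HEK 293T; medium DMEM/10% dialyzed FBS/0.1 mM NEAA/1 mM pyruvate/25 mM HEPES; 3 h compound exposure; beta-lactamase FRET readout after 2 h substrate loading at RT.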

A short description of test [15]: cAMP Responsive Elements (CRE) small molecule antagonists, cell-based qHTS assay (AID 1963591; active = well fitted inhibition curve with a large enough effect in the signal ratio in the repeat runs, not every such curve was filed as active; the % refers to the signal ratio). The method in brief:
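Inhibition of NKH477-driven (0.25 uM final) CRE-beta-lactamase signal in HEK293T cells, 3 h compound exposure at 37 °C, detected by FRET substrate fluorescence.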

The target of test [16] is Beta-2 adrenergic receptor (Homo sapiens) (UniProt P07550). Briefly: Adrenergic beta2 receptor (ADRB2) small molecule antagonists, cell-based qHTS assay (AID 1963592). Note: nearly all actives have a fitted effect of over 50% in size. Note: potency is the fitted concentration of half-maximal effect. The method in brief:
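Cells (CHO, stable ADRB2 overexpression) incubated 18-20hr at 37C; compounds added from DMSO; agonist mix (1nM isoproterenol, 100uM IBMX, 25uM Ro-20-1724) added; 0.5hr RT; d2-cAMP and anti-cAMP-cryptate added; 1hr RT; 665/615 nm read.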

In test [17] the target is D(2) dopamine receptor (Homo sapiens) (UniProt P14416). Nature of the test: Dopamine D2 receptor (DRD2) small molecule agonists, cell-based qHTS assay (AID 1963594). Note: nearly all actives have a fitted effect of over 35% in size. The method in brief: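 HEK293 cells stably expressing DRD2 were cultured 24 h at 37 C, then given Ro20-1724 (0.1 mM final) and compounds for 10 min at room temperature. NKH477 (200nM) was then added for 30 min. cAMP was read by HTRF.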

Test [18] shares this target. Briefly: Dopamine D2 receptor (DRD2) small molecule antagonists, cell-based qHTS assay (AID 1963595; active = well fitted inhibition curve with a large enough effect in the signal ratio in the repeat runs, with a control signal flat; the % refers to the signal ratio). The method in brief: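 Stable D2 receptor HEK293 line, 24 h after seeding. Compound preincubated 10 min, then quinpirole (12 nM) with forskolin analogue NKH477 (200 nM), 30 min, room temperature. Detection by time-resolved FRET of cAMP.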
Test [19] can be described thus: p53 small molecule agonists, cell-based qHTS assay with human liver microsomes: qHTS cell viability counter screen (AID 1963579). Note: nearly all actives have a fitted effect of over 45% in size. The method in brief:
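In this multiplexed counter screen, the reporter plates were subsequently treated with CellTiter-Glo so that cell viability, reflected by luminescence, could be recorded for p53RE-bla cells dosed 16 h with compounds under microsomal activation (HLM and NADPH).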

Each structure is given as a SMILES string. Results filed as inconclusive are left out. Calls of active or inactive are those of the source. Unless noted, calls come from the whole dose curve.

Beta-2 adrenergic receptor (Homo sapiens), sequence (P07550 whole entry, looked up): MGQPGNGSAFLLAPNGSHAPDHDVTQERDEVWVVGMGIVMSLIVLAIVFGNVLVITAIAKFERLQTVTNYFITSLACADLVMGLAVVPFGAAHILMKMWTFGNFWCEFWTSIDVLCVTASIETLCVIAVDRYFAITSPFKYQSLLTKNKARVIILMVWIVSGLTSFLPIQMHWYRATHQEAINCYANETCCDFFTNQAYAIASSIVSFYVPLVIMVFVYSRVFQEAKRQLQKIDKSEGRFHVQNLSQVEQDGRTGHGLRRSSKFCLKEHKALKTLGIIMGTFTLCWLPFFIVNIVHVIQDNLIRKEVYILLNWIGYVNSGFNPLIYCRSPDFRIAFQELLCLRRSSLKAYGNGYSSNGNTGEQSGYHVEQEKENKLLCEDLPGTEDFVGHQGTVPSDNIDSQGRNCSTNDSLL
KiSS-1 receptor (Homo sapiens), sequence (Q969F8 whole entry, looked up): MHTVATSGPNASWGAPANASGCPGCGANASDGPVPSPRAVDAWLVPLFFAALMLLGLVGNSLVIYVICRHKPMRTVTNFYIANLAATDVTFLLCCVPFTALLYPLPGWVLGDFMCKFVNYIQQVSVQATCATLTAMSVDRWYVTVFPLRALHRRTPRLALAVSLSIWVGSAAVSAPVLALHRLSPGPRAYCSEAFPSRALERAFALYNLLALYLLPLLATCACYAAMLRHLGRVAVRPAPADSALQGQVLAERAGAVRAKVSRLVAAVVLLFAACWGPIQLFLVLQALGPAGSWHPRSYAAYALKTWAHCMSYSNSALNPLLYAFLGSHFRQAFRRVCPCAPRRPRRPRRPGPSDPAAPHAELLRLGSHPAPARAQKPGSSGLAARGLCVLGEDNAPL
D(2) dopamine receptor (Homo sapiens), sequence (P14416 whole entry, looked up): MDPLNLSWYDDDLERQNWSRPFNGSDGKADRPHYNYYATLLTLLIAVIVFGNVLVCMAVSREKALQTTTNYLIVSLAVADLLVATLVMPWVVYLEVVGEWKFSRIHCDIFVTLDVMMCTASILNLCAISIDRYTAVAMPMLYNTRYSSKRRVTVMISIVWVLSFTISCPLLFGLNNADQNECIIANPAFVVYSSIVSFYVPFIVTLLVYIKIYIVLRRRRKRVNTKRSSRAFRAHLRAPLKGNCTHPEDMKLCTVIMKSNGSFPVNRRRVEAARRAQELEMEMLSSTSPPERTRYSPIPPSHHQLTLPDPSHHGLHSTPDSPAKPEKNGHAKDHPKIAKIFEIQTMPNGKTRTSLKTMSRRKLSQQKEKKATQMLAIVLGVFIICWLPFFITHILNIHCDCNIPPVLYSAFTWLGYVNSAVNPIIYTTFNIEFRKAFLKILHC
Gonadotropin-releasing hormone receptor (Homo sapiens), sequence (P30968 whole entry, looked up): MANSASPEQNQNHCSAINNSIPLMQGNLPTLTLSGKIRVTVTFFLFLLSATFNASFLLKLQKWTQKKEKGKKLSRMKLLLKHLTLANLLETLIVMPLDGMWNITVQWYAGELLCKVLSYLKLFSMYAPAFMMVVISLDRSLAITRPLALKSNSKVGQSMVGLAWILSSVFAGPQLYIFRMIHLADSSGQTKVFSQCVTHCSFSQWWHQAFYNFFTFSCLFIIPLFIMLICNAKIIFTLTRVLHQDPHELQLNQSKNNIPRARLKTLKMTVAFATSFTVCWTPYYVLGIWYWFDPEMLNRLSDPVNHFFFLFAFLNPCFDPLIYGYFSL
Muscarinic acetylcholine receptor M1 (Homo sapiens), sequence (P11229 whole entry, looked up): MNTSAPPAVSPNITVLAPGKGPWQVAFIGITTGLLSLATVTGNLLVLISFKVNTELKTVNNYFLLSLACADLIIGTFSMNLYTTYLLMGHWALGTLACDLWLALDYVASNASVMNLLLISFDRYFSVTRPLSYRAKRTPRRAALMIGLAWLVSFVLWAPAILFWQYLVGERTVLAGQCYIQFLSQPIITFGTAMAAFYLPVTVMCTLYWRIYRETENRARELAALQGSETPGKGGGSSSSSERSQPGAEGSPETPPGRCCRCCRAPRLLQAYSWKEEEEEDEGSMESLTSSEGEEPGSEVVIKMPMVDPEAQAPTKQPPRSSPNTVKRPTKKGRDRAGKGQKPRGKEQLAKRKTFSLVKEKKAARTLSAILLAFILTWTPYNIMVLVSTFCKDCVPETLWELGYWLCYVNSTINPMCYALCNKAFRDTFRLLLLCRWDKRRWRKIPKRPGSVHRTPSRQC
5-hydroxytryptamine receptor 2A (Homo sapiens), sequence (P28223 whole entry, looked up): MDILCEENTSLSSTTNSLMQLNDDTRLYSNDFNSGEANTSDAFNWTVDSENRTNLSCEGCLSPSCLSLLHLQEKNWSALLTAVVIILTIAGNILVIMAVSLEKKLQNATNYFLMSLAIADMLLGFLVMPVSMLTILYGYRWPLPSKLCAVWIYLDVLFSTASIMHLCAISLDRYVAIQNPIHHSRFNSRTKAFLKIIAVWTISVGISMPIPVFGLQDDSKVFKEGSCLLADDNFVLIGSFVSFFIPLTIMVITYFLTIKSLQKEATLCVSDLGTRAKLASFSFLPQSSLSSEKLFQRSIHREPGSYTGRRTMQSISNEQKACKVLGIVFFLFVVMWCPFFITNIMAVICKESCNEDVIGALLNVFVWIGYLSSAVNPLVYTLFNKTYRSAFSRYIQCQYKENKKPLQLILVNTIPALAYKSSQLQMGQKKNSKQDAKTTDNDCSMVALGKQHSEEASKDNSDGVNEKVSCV

With `O=C(O)c1cc(C(=O)O)c(C(=O)O)cc1C(=O)O`, the Potency result in [1], in [2], in test [3], in [6], in test [7] and in test [8] was “inactive” throughout. Besides, the Potency entry in [9], in [10], in test [11], in test [12], in test [13] and in test [14] was “inactive” in each case. Also, the Potency result in test [15], in [16], in test [17] and in test [18] was “inactive” each time. Also, the outcome in [4] and in [5] was inactive.
`Cc1cccc(CN2CCN(C(c3ccccc3)c3ccc(Cl)cc3)CC2)c1` (configuration not stated): the Potency in [1] is 18.8 µM (active). Besides, the Potency result in test [2], in test [3], in [6], in [19], in test [7] and in test [11] was “inactive” throughout. For the same molecule, the Potency entry in test [12], in test [13], in test [14], in test [16], in test [17] and in test [18] was “inactive” in each case. The outcome in test [4] and in test [5] was inactive.
As for `Nc1ccc(S(=O)(=O)NCc2ccccc2)cc1`, the Potency result in test [1], in test [2], in [3], in test [6], in test [19] and in test [7] was “inactive” in each case. The Potency result in [8], in test [11], in test [12], in [13], in test [14] and in test [15] was “inactive” in each case. Moreover, in test [17], the Potency entry was “inactive”. Besides, the result in test [4] and in [5] was inactive.
For `NS(=O)(=O)c1cc(-c2nn[nH]n2)c(NCc2cccs2)cc1Cl`, the Potency entry in test [1], in test [2], in [3], in test [6], in test [19] and in test [7] was “inactive” throughout. Besides, the Potency entry in test [9], in test [10], in [11], in test [12], in test [13] and in test [14] was “inactive” in each case. Also, the Potency entry in [15], in test [16] and in test [17] was “inactive” in each case. Further, the outcome in test [4] and in test [5] was inactive.
`C=CCNc1nc(NCC=C)nc(N2CCN(C(c3ccc(F)cc3)c3ccc(F)cc3)CC2)n1`: the Potency was 4.22 µM (active) in [1], 2.68 µM (active) in [11] and 11.9 µM (active) in test [16]. In addition, the Potency entry in test [2], in test [3], in test [6], in test [19], in test [7] and in test [8] was “inactive” throughout. Moreover, the Potency entry in test [12], in [13], in [14], in [15], in test [17] and in test [18] was “inactive” each time. The result in test [4] and in test [5] was inactive.
Take `C=CC(=O)O`: the Potency entry in test [1], in test [2], in test [3], in test [6], in test [19] and in [7] was “inactive” in each case. Also, the Potency result in test [8], in [10], in [11], in test [12], in test [13] and in test [14] was “inactive” throughout. The Potency entry in test [15], in [16], in test [17] and in [18] was “inactive” each time. For the same molecule, the outcome in [4] and in test [5] was inactive.
On to `COc1c(C)c2c(c(O)c1C/C=C(\C)CCC(=O)OCCN1CCOCC1)C(=O)OC2`, for which the Potency result in test [1], in test [2], in [3], in test [6], in test [19] and in test [7] was “inactive” throughout. Further, the Potency result in [8], in test [16], in [17] and in test [18] was “inactive” each time. The outcome in test [4] and in [5] was inactive.
